PubChem BioAssay AID2058 (Sanford-Burnham Center for Chemical Genomics, 2009)
The whole screen tested about 290,000 compounds, of which about 150 (0.052%) were called active. The list comes from a sample in which actives are over-represented; it also holds similar structures and randomly drawn compounds. Measured potencies and affinities stand elsewhere. Values without a mark were called inactive.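 The calls were made as follows: active = inhibition of at least 50% with at least 30 cells and total cytoplasm GFP at most 10,000,000; inconclusive = under 30 cells or total GFP of 10,000,000 plus; inactive = the rest.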

Biological target: G-protein coupled receptor 35 (Homo sapiens) (UniProt Q9HC97)
Sequence (Q9HC97 whole entry, looked up): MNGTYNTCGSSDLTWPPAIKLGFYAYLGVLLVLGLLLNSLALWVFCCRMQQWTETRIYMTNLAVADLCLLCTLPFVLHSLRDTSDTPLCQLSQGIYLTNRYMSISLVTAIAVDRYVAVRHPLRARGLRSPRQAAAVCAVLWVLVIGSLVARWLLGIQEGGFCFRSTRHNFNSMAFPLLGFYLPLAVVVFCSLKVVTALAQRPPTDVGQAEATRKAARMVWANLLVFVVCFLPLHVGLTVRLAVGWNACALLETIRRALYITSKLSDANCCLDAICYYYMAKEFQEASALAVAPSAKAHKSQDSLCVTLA
Assay: inhibition of zaprinast-stimulated GPR35 beta-arrestin translocation – imaging, U2OS, beta-arrestin-GFP, zaprinast agonist, primary screen (AID 2058)
Conditions: zaprinast antagonism, at 10 µM, active compounds read high

Compound | inhibition
CC(/C=C1\SC(=O)N(CC(=O)Nc2ccc(O)cc2)C1=O)=C\c1ccccc1 | -6.3%
CN(C(=O)c1ccc2ccccc2c1)c1ccccn1 | 13.4%
CC(C)c1ccc(C2C3CSCC=C3C(C#N)=C(N)C2(C#N)C#N)cc1 (centres undefined) | -18.5%
Cc1ccc(-c2cccc(C(=O)NCCc3ccccc3)n2)c2ccccc12 | -3.7%
Cc1ccc2nc(/C(C#N)=C/c3ccc(O)c(O)c3)[nH]c2c1 | -1.2%
CCc1ccc(/C=C2/SC(=S)N(CCC(=O)Nc3ccc(C(=O)O)cc3)C2=O)cc1 | -13.9%
O=C(CCCC(=O)N(c1ccc(F)cc1)C(C(=O)NC1CCCC1)c1ccc(O)cc1)Nc1ccccn1 (centres undefined) | 6.8%
O=C(NC1CCCCCC1)C1CCCN(S(=O)(=O)c2cccs2)C1 (centres undefined) | -5.5%
CS(=O)(=O)N1N=C(c2ccc(Br)cc2)CC1c1ccc2c(c1)OCO2 (centres undefined) | 20.6%
COC(=O)c1cnn(-c2ccc(F)cc2F)c1/C=N/NC(N)=S | 17.4%
CCN1C(=O)/C(=C/C=C2/Sc3ccccc3N2CCO)SC1=S | -15.5%
Cc1oc(-c2ccccc2F)nc1CN1CCC(C(=O)NC2CC2)CC1 | -1.6%
Nc1ccc(S(=O)(=O)NC(Cc2ccccc2)C(=O)O)cc1 (centres undefined) | -10.2%
Cn1cc(/C=C/C(=O)N2CCCC(C(=O)c3ccc(C(C)(C)C)cc3)C2)cn1 (centres undefined) | -6.4%
O=c1cc(CSCc2ccc(Cl)cc2)[nH]c(=O)[nH]1 | 2.3%
Oc1ccc(C2=NN(c3ccccc3)C(c3ccc(F)cc3)C2)cc1 (centres undefined) | 78.6% (active)
O=c1c(Cc2ccc(F)cc2)c(O)ccn1Cc1cccc(Cl)c1 | -9.1%
CC(C)Cn1c(N)c(C(=O)COC(=O)/C=C/c2cccs2)c(=O)n(C)c1=O | 12.1%
c1ccc(-c2ccc(SCc3cccnc3)nn2)nc1 | -18.4%
COc1cc(/C=C2/SC(=S)N(Cc3ccccc3)C2=O)ccc1O | -5.7%

Compound | inhibition
N#C/C(=C/c1ccc(N2CCOCC2)o1)C(=O)NC1CCCCC1 | 9.2%
Cc1cccc(Oc2ncnc3onc(C)c23)c1 | -0.9%
Brc1ccc(N=C/C=C/C=C/Nc2ccc(Br)cc2)cc1 | 40.6%
CCOC(=O)N1CC=C2C(C#N)=C(N)C(C#N)(C#N)[C@H](c3ccsc3)[C@H]2C1 | 7.2%
COc1cccc(C(=O)NC(=S)Nc2ccccc2N2CCCCC2)c1 | 9.4%
Cc1csc2c(N3CCC(C(=O)O)CC3)ncnc12 | -2.1%
CCN(CC)c1ccc2c(Cl)cc(=O)oc2c1 | 4.5%
CCc1nnc(NS(=O)(=O)c2ccc(NC(=S)NC(=O)/C=C/c3ccc(F)cc3)cc2)s1 | 11.3%
CC(=O)N1C=Cc2c(c(C)c3c([nH]c4ccccc43)c2C)C1 | 71.5% (active)
O=C(CNC(=O)N1CC(=O)Nc2ccccc21)Nc1ccc(F)c(Cl)c1 | -6.4%
COc1ccc(CCC(=O)Nc2ccc(Cl)c(S(=O)(=O)N3CCCC3)c2)cc1 | -7.8%
COc1ccc(OCC(O)CNC(=O)Nc2ccccc2)cc1 (centres undefined) | 1.5%
CCn1c2ccccc2c2cc(NC(=O)c3ccc([N+](=O)[O-])cc3)ccc21 | -16.2%
Cc1ccc(NC(=O)c2nc[nH]c2C(=O)N[C@@H](C)c2ccccc2)cc1 | 53.8%
COc1cccc(Nc2nc(N)c([N+](=O)[O-])c(N3CCOCC3)n2)c1 | 0.4%
CCS(=O)(=O)c1ncc(Cl)c(C(=O)Nc2ccc(S(=O)(=O)N3CCC(C)CC3)cc2)n1 | 27.7%
COc1ccc(C(=O)/C=C/c2ccc(N3CCCCC3)c([N+](=O)[O-])c2)cc1 | 2.4%
O=C(CSc1nnc(Cn2c(=O)sc3ccccc32)n1-c1ccccc1)NCC1CCCO1 (centres undefined) | 15.8%
Cn1cc(CN2CCC(n3nccc3NC(=O)c3ccccc3Cl)CC2)cn1 | -15.2%
CCOC(=O)c1c(-c2ccccc2)csc1NC(=O)/C(C#N)=C/c1ccc(OC)c(OC)c1 | -10.8%

Compound | inhibition
CCCc1ccc(/C=C2\C(=O)c3ccccc3C(O)=C2C(=O)OCC)cc1 | 21.2%
CN1C=CC2=C(C#N)C(N)C(C#N)(C#N)[C@H](c3ccccc3)[C@H]2C1 (some centres undefined) | 38.1%
COc1ccc(/C=c2\s/c(=C/C(=O)c3ccc(C)cc3)[nH]c2=O)cc1OC | 8.2%
CCCN1C=CC(=CC=C(C#N)C#N)C=C1 | 59.2% (active)
CC1=CC(=C(C#N)c2nc3ccccc3s2)C=C(C)N1CC1CCCO1 (centres undefined) | 3.3%
CC(/C=C1\SC(=S)N(CCCC(=O)Nc2ccc(C(=O)O)cc2)C1=O)=C\c1ccccc1 | 114% (active)
O=C1c2ccc([N+](=O)[O-])cc2NC(c2ccco2)N1/N=C/c1ccco1 (centres undefined) | -4.6%
CCC(NC(=O)NC1CCCCC1)c1ccccc1 (centres undefined) | 103% (active)
COc1cc(/C=C2/SC(=S)N(Cc3ccccc3)C2=O)cc(Cl)c1O | 74.4% (active)
CC(/C=C1\SC(=O)N(CCCC(=O)O)C1=O)=C\c1ccccc1 | -14.5%
Cc1nc(N2CCC(C)CC2)c2c(C)c(C(=O)Nc3ccc(C)c(F)c3)sc2n1 | 24.7%
COc1ccc(C(=O)/C=C/C(=O)N(CC(=O)NC2CCCCC2)Cc2ccccc2)c(O)c1 | -0.1%
CCC1C2CN(C(C)=O)CC=C2C(C#N)=C(N)C1(C#N)C#N (centres undefined) | -14.1%
C=CCCCCCCCCc1nc(SCC(C)=O)n[nH]1 | 18.4%
CC(C)N1CC=C2C(C#N)=C(N)C(C#N)(C#N)C(c3ccccc3)C2C1 (centres undefined) | 69% (active)
O=C(NCc1ccco1)C(=O)NCC1OCCCN1S(=O)(=O)c1ccc(Cl)cc1 (centres undefined) | -6.3%
COc1cccc(/C=c2\s/c(=C/C(=O)c3ccc(C)cc3)[nH]c2=O)c1OC | -9.9%
Cc1c(C(=O)Nc2ccc3c(c2)OCCO3)sc2ncnc(N3CCCCC3C)c12 (centres undefined) | 1.3%
C=CCn1c(SCC(=O)Nc2ccc(Cl)cn2)nnc1C1CC1 | -2.5%
